The values that follow come from PubChem BioAssay AID1851 (National Center for Advancing Translational Sciences (NCATS), 2009).

Values joined by “and” are separate entries in the source; they are usually repeats but may differ in a detail not shown here. Identical values can stand only once. About 2,600 (16%) of roughly 16,000 compounds were called active. Roughly 20% stayed inconclusive and do not appear here. Calls come from the whole dose curve; as a rule, active = well fitted curve in the direction sought with a large enough effect; inconclusive = small, poorly fitted or top-dose-only effect, or effect the other way; inactive = no such curve, though single readings can be large or run the other way. These entries were drawn from the full list. More than one record can exist for a structure, and the calls need not agree.

One may read the AC50 as the concentration giving half of the maximal activity seen.
% is set by controls: 0 for no effect and ±100 for the full control effect.

For the assay, the target named is Cytochrome P450 2D6 (Homo sapiens) (UniProt P10635). Nature of the assay: Cytochrome panel assay with activity outcomes. The note with it: recombinant CYP, pro-luciferin dealkylation, luminescence, p450-cyp2d6; series mostly up to 57.1 µM; activity, negative = inhibition: at the top concentration.
Chain of Cytochrome P450 2D6 (Homo sapiens) (P10635 whole entry, looked up): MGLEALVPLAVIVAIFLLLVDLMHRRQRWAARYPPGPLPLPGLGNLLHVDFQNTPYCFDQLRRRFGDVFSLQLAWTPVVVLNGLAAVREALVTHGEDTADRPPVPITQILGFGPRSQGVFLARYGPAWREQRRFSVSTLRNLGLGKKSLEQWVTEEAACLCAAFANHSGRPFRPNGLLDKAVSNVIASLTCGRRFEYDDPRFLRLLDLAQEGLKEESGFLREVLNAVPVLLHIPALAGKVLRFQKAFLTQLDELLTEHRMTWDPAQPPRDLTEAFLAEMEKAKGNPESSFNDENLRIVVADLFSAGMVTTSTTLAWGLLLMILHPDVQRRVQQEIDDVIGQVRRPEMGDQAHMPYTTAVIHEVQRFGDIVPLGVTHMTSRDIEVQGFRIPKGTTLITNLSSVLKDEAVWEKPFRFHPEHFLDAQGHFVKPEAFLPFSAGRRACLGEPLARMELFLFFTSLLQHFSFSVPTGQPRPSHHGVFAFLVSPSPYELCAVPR
Take `Oc1ccc2ccccc2c1/C=C\c1ccc2c(Br)cc(Br)c(O)c2n1`: the activity, negative = inhibition was -2.53% [at 11.4 µM] (inactive).

For `O=C(O)c1cc(N=Cc2ccccc2O)cc(C(=O)O)c1`, the activity, negative = inhibition is 7.13% [at 11.4 µM] (inactive).

As to `Cc1nn(-c2ccccc2)c2c1C(c1ccc(O)c(O)c1)N1C(=N2)C(Nc2ccccc2)=Nc2ccccc21` (stereo not given), the “activity, negative = inhibition” value was -1.07% (inactive).

For `c1ccc2c3c([nH]c2c1)[C@@H]1[C@H]2CC[C@H]([C@H]4CCCN[C@H]42)N1CC3`, the AC50 is 7.94 µM (active).

As to `CC(=O)Nc1ccc(C2=NN(CC#N)C(=O)SC2)cc1`, the “activity, negative = inhibition” value was -16.9% (inactive).

`Cc1ccc(N=Nc2c(O)ccc3cc(S(=O)(=O)O)ccc23)cc1`: the activity, negative = inhibition was 4.81% [at 11.4 µM] (inactive).

Regarding `Cc1ccc(C2CC2C(=O)NN)cc1` (stereo not given), the “activity, negative = inhibition” value is -14.7% (inactive).

In the case of `CCc1cccc(N(C)C(N)=Nc2cccc3ccccc23)c1`, the AC50 was 0.2 µM (active).

`COC(=O)c1ccccc1NC(=O)c1c(Br)cnn1C`: the “activity, negative = inhibition” value is -21.6% (inactive).

As to `Nc1ccccc1Nc1ccccc1`, the AC50 was 22.4 µM (active).

As to `CN(C)Cc1ccc(C(C)(C)C)cc1-c1cc(C(C)(C)C)ccc1CN(C)C`, the activity, negative = inhibition was -2% [at 11.4 µM] (inactive).

`COc1ccccc1C(=O)NC(=S)N1CCCc2ccccc21`: the “activity, negative = inhibition” value was 1.45% (inactive).

Turning to `O=C(NCCCn1ccnc1)c1ccc(Br)c(S(=O)(=O)N2CCOCC2)c1`, the AC50 was 0.316 µM (active).

For `Cn1c(=O)cc(SCC(=O)NCCN2CCN(c3ccccc3F)CC2)c2cc(Cl)ccc21`, the AC50 is 14.1 µM (active).

For the molecule `CNc1cc(-c2ccccc2C(F)(F)F)ncn1`, the “activity, negative = inhibition” value was -2.24% (inactive).

As to `COc1ccc(-n2cnnc2)cc1`, the “activity, negative = inhibition” value was -10% (inactive).

With `COn1c(SCc2ccc(C)cc2C)nc2ccccc2c1=O`, the AC50 was 6.31 µM (active).

Regarding `CN(Cc1ccccc1)c1nc(-c2ccc([N+](=O)[O-])cc2)nc2ccccc12`, the “activity, negative = inhibition” value was -3.33% (inactive).

`O=C(O)c1cccnc1Nc1cccc(C(F)(F)F)c1`: the activity, negative = inhibition was -1.07% [at 25.6 µM] (inactive).

On to `Cn1c(SCC(=O)Nc2ccccc2)nc(O)cc1=O`, for which the “activity, negative = inhibition” value was -13.2% (inactive).

Turning to `Cc1ccc(OC[C@H](O)[C@H](C)NC(C)C)c2c1CCC2`, the AC50 was 15.8 µM (active) and inactive.

`O=C(O)C1CCCN1C(=O)OCc1ccccc1` (stereo not given): the “activity, negative = inhibition” value is -3.43% (inactive).

With `CCOC(=O)C1=C(C)N=C2c3ccccc3C(=O)C2C1c1ccc(Cl)cc1` (stereo not given), the AC50 was 15.8 µM (active).

On to `CN1C2C=C(N(CCc3c[nH]c4ccccc34)C(=O)c3ccc(Cl)cc3)CC1CC2` (stereo not given), for which the AC50 was 0.398 µM (active).

Regarding `COc1ccc(Cn2c(SCc3ccccc3C)nc3cc(OC)c(OC)cc3c2=N)cc1`, the AC50 is 1.26 µM (active).

With `COc1ccc(N2C(=O)CCC(C(=O)O)C2c2ccc(F)cc2)cc1` (stereo not given), the “activity, negative = inhibition” value is 1.51% (inactive).

In the case of `O=C(O)[C@H]([C@H]1NCCS1)N1Cc2ccccc2C1`, the activity, negative = inhibition is 5.75% [at 11.4 µM] (inactive).

Regarding `CNS(=O)(=O)c1ccccc1C(=N)c1ccccc1`, the activity, negative = inhibition is 19.2% [at 11.4 µM] (inactive).

Turning to `CCc1c(C)c2c(C)[nH]nc2oc1=O`, the “activity, negative = inhibition” value was -6.95% (inactive).

Take `COCCNC(=O)CCCCCn1c(=S)[nH]c2ccccc2c1=O`: the “activity, negative = inhibition” value was -1.04% (inactive).

Consider `O=C(N/N=C/c1ccc2cccc(OCc3ccccc3)c2n1)c1ccc(Br)cc1`, for which the “activity, negative = inhibition” value is -17% (inactive).

In the case of `CC(C)CN1CC2(CCN(C(=O)c3cccc(F)c3)CC2)C1`, the “activity, negative = inhibition” value was 7.2% (inactive).

Consider `CCOC(=O)c1ccccc1OCc1cc(/C=N/n2cnnc2)ccc1OC`, for which the “activity, negative = inhibition” value is -11.9% (inactive).

For `O=C(O)/C=C\c1cnc[nH]1`, the “activity, negative = inhibition” value is -4.82% (inactive).

`O=C(c1csnn1)N1CCC2(CCCN(Cc3ccccc3)C2)CC1`: the AC50 was 1.26 µM (active).

Take `Cn1cccc1C(=O)N1CCC[C@@]2(CCN(c3ccccc3)C2)C1`: the “activity, negative = inhibition” value was -18.6% (inactive).

Turning to `COc1ccc(CCNC(=O)CCN2C(=O)C(C)Oc3ccc(C)cc32)cc1OC` (stereo not given), the “activity, negative = inhibition” value is -5.38% (inactive).

As to `Cc1cc(C)n(CC(O)COc2ccccc2)n1` (stereo not given), the “activity, negative = inhibition” value was -20.6% (inactive).

Regarding `CCNC(=S)N1CCC(NC(=O)C2CCCCC2)CC1`, the “activity, negative = inhibition” value was 0.685% (inactive).

In the case of `CC(=O)OC[C@@H]1O[C@H](C/C=N\O[C@@H](C)c2cn([C@H](CO)Cc3ccccc3)nn2)C=C[C@@H]1OC(C)=O`, the activity, negative = inhibition is 6.63% [at 11.4 µM] (inactive) and -11.6% [at 11.4 µM] (inactive).

Take `O=c1c2ccccc2nc(SCc2ccccc2Cl)n1Cc1ccccc1`: the “activity, negative = inhibition” value is -13.8% (inactive).

In the case of `O=C(c1cccc(F)c1)N1CCC2(CCCN(c3ccccc3)C2)CC1`, the “activity, negative = inhibition” value was -3.85% (inactive).

Turning to `Cc1ccc(-n2ncc(N(C)C)c(Cl)c2=O)cc1`, the “activity, negative = inhibition” value was -14.8% (inactive).

In the case of `CCN(CC)c1ccc(NC(=O)c2cccc(F)c2)c(C)c1`, the “activity, negative = inhibition” value was -21.3% (inactive).

In the case of `COc1cc(C)ccc1OCCCOc1ccccc1Cl`, the “activity, negative = inhibition” value was 7.23% (inactive).

With `C/C(CCC(=O)OC[C@@H]1O[C@H](C#Cc2ccccc2)C=C[C@@H]1Oc1ccc(C)cc1)=N/OC[C@@H](C)[C@H](OCc1ccccc1)C(C)C`, the activity, negative = inhibition is -14.2% [at 11.4 µM] (inactive).

In the case of `Cc1ccc(OCC(=O)NNC(=O)c2cccnc2)cc1`, the “activity, negative = inhibition” value is 27.2% (inactive).

For `Cc1cccc(C)c1NC(=O)N1CCC(N2CCCCC2)CC1`, the “activity, negative = inhibition” value was -13.6% (inactive).

As to `CCc1cc2c(NCCO)ncnc2s1`, the “activity, negative = inhibition” value is -3.72% (inactive).

For the molecule `N#Cc1ccccc1Sc1ccccc1N`, the “activity, negative = inhibition” value is -20% (inactive).

With `CCCCOC(=O)CCc1c(C)[nH]c(=O)c(C#N)c1C`, the “activity, negative = inhibition” value was -6.68% (inactive).

Take `C[C@H](Nc1ncnc2sc3c(c12)CCC3)C(=O)O`: the “activity, negative = inhibition” value was 0.707% (inactive).

With `CCOC(=O)N/N=C/c1ccc(F)cc1`, the “activity, negative = inhibition” value is 11.2% (inactive).

Turning to `CN(Cc1ccco1)c1nc(-c2ccccc2C(F)(F)F)nc2ccccc12`, the AC50 was 7.94 µM (active).

Consider `O=C(O)C[n+]1ccccc1`, for which the activity, negative = inhibition is -8.09% [at 11.4 µM] (inactive).
